{"source": "the OligoGym collection", "data": [{"target": "ZNF135", "test": "pooled miR-30 sensor sort-seq; sequence = guide strand", "conditions": "shRNA", "values": [{"sequence": "TCTCATTTCTGGAACACTCTGC", "sensor-assay potency score (higher = more potent)": 0.253}, {"sequence": "ATGAATATCAGAGTCAACCTGC", "sensor-assay potency score (higher = more potent)": 0.469}, {"sequence": "TTCTTCAGAGATGCCTTGCTTT", "sensor-assay potency score (higher = more potent)": -0.404}, {"sequence": "TTTCTCATGTGTATGATTGGGT", "sensor-assay potency score (higher = more potent)": 0.467}, {"sequence": "TTAGAACTGACAGTTTGACTTT", "sensor-assay potency score (higher = more potent)": -0.0207}]}, {"target": "ZNF146", "test": "pooled miR-30 sensor sort-seq; sequence = guide strand", "conditions": "shRNA", "values": [{"sequence": "TTAACCTCATTCGTGGTGCTTT", "sensor-assay potency score (higher = more potent)": -0.543}, {"sequence": "TTACATTCGAAAAGCTTCTCGC", "sensor-assay potency score (higher = more potent)": -0.0579}, {"sequence": "TTTCTAATGAAAGCTTTCCCAC", "sensor-assay potency score (higher = more potent)": -1.05}, {"sequence": "TTTTATGAGGTACTTCTTCTGG", "sensor-assay potency score (higher = more potent)": -0.457}, {"sequence": "TTCCACAAACATTGCATTCGTA", "sensor-assay potency score (higher = more potent)": 0.428}, {"sequence": "ATGTTTAATGACATACTGCTTT", "sensor-assay potency score (higher = more potent)": -0.84}, {"sequence": "TTTATGAGGTACTTCTTCTGGC", "sensor-assay potency score (higher = more potent)": 0.438}, {"sequence": "TTTATCACCTGAATGAATCCTC", "sensor-assay potency score (higher = more potent)": 0.519}, {"sequence": "TTGGATTTGCCACTGAAGGTTT", "sensor-assay potency score (higher = more potent)": -0.469}, {"sequence": "TTAAAGTTAACCTCATTCGTGG", "sensor-assay potency score (higher = more potent)": 0.427}, {"sequence": "TCCACAAACATTGCATTCGTAA", "sensor-assay potency score (higher = more potent)": -1.11}, {"sequence": "TTGAGAACTGAGAGAAAGCTTT", "sensor-assay potency score (higher = more potent)": -0.35}]}, {"target": "ZNF160", "test": "pooled miR-30 sensor sort-seq; sequence = guide strand", "conditions": "shRNA", "values": [{"sequence": "TCTATGTCTCTTCTGTCGCGTT", "sensor-assay potency score (higher = more potent)": -0.213}, {"sequence": "TTCTATGTCTCTTCTGTCGCGT", "sensor-assay potency score (higher = more potent)": 0.15}, {"sequence": "TTTTGAGTGAAGCTCTTGCCAC", "sensor-assay potency score (higher = more potent)": -0.929}, {"sequence": "TGTCTTTCCAACACCACTGTGT", "sensor-assay potency score (higher = more potent)": 0.215}, {"sequence": "TTCTGTACTGCTCTTCTCTTTT", "sensor-assay potency score (higher = more potent)": -0.536}, {"sequence": "TTACCTATTACTCTCCTCCCAC", "sensor-assay potency score (higher = more potent)": -0.496}, {"sequence": "TTTCTTGCTATTTTCACACAGC", "sensor-assay potency score (higher = more potent)": -0.0844}, {"sequence": "TAAACAACAGGTATTGCTCTTT", "sensor-assay potency score (higher = more potent)": 0.3}, {"sequence": "TAGGCTTGAACGAACACTGAAG", "sensor-assay potency score (higher = more potent)": -0.806}, {"sequence": "TATGTTTACATGATGTCTCTTG", "sensor-assay potency score (higher = more potent)": 0.273}, {"sequence": "TGAATTTTGAGTGAAAACCTTG", "sensor-assay potency score (higher = more potent)": -0.306}, {"sequence": "TTGATCTCTTTTACCTTCTTTC", "sensor-assay potency score (higher = more potent)": -0.844}]}, {"target": "ZNF169", "test": "pooled miR-30 sensor sort-seq; sequence = guide strand", "conditions": "shRNA", "values": [{"sequence": "TAGCGCATATTGTCTGAGGAGC", "sensor-assay potency score (higher = more potent)": -1.15}, {"sequence": "TTCAACATTGTGTCTGACCCCC", "sensor-assay potency score (higher = more potent)": 0.288}, {"sequence": "TATTGTCTGAGGAGCTGCGAGC", "sensor-assay potency score (higher = more potent)": -1.19}, {"sequence": "TTGATAAGGTCTGATCTCTGGC", "sensor-assay potency score (higher = more potent)": 0.151}, {"sequence": "TTCGTCGCCTTGCTCCAGCTGT", "sensor-assay potency score (higher = more potent)": -0.551}, {"sequence": "TTTCTTAATGAGCTGTCGGGGC", "sensor-assay potency score (higher = more potent)": -0.62}, {"sequence": "TAGAAGGAGGGCTATCTTCTGG", "sensor-assay potency score (higher = more potent)": -0.694}, {"sequence": "TAAGGTGTGACTTCTGGCCAAG", "sensor-assay potency score (higher = more potent)": -0.969}, {"sequence": "ATATTGTCTGAGGAGCTGCGAG", "sensor-assay potency score (higher = more potent)": -1.34}, {"sequence": "TTTTTCACTAGAGCATCTTGGA", "sensor-assay potency score (higher = more potent)": 0.14}, {"sequence": "TTTCACTAGAGCATCTTGGAGC", "sensor-assay potency score (higher = more potent)": -0.176}]}]}
